From ChEMBL document CHEMBL3988442, “University of Dundee, Small-Polar-MMV Screening Library” (2021) come the findings set out here.

The whole screen tested about 69,000 compounds, of which about 1,000 (1.4%) showed an effect of 50% or more. This is one part of a sample in which strong results are shown more often than they occur.

The subject of the assay is Leishmania donovani. The experiment in a line: Leishmania intramacrophage assay. The format is functional, organism-based. On the set-up: scale not given: in the data most compounds retested in dose-response had high values.

Turning to `COCCCn1c(CN2CCSCC2)cnc1S(=O)(=O)C1CCCC1`, the “Percent Effect” value (30.3 µM, […]) is recorded as 17.55%.
For `CCc1nc2n(n1)CC(NCC(=O)Nc1ccc(Cl)cn1)CC2` (stereo unspecified), the “Percent Effect” value (30 µM, 30.03 µM) stood at 11.34%.
With `CC(CNS(N)(=O)=O)Oc1cccc(Cl)c1` (stereo unspecified), the “Percent Effect” value (30.3 µM, […]) came out at 5.132%.
In the case of `NCc1ccc(Oc2cccc(Cl)c2Cl)cc1`, the “Percent Effect” value (30.3 µM, […]) is reported as 17.28%.
Still for that read-out and setting: in the case of `CCOc1ccccc1C(N)CC(C)C` (stereo unspecified) it was 19.23%.
Consider `CCCOc1ccccc1C(N)CC(C)C` (stereo unspecified), for which, where the note is “30.3 µM, […]”, the “Percent Effect” value was 24.69%.
Still for that read-out and setting: to `CC(C)C[C@H](N)COc1cccc(F)c1Oc1ccccc1` belongs 56.67%; to `CC(CNS(C)(=O)=O)Oc1cccc(Cl)c1` (stereo unspecified), 6.182%.
Regarding `CC(C)C[C@H](N)COc1cccc(F)c1Oc1cccc(Cl)c1`, for the setting “30.3 µM, […]”, the “Percent Effect” value was 98.08%.
On the same count and under the same terms, in the case of `Cc1ccc(Oc2c(F)cccc2OC[C@@H](N)CC(C)C)cc1` it was 95.01%.
For the compound `COc1ccccc1C(N)CC(C)C` (stereo unspecified), the “Percent Effect” value (30.3 µM, […]) is listed as 3.977%.
For the compound `CC(C)C[C@H](N)COc1cccc(F)c1Oc1ccc(Cl)cc1`, the “Percent Effect” value (30.3 µM, […]) is 96.61%.
Consider `CNCc1cc(F)ccc1Oc1ccc(Cl)cc1`, for which, under “30.3 µM, […]”, the “Percent Effect” value was -3.595%.
In the case of `CC(C)COc1ccccc1C(N)CC(C)C` (stereo unspecified), the “Percent Effect” value (30.3 µM, […]) is recorded as 23.51%.
As to `CCn1c(NCc2ccco2)nc2c(C)nn(C)c2c1=O`, the “Percent Effect” value (30 µM, 30.03 µM) was found to be 16.24%.
Consider `Cc1cc(CN2CCN(C(C)C)C(CCO)C2)[nH]n1` (stereo unspecified), for which the “Percent Effect” value (30.3 µM, […]) is listed as 0.4197%.
Same read-out and setting: to `c1ccc(Cc2nnc([C@H]3CCN(C4CCCCC4)C3)o2)cc1` belongs 11.62%; to `COc1ccccc1-n1nc(CC(C)C)nc1CSc1nnc(N)s1`, 13.73%.
`CN(C)C(=O)COC[C@]12COC[C@H]1CN(C1CCCC1)C2.O=C(O)C(F)(F)F`: the “Percent Effect” value (30.3 µM, […]) turned out to be 40.35%.
Regarding `CC(C)(C)NC(=O)CN1CCNCC1.Cl.Cl`, the “Percent Effect” value (30.3 µM, […]) turned out to be 11.16%.
In the case of `O=C(O)C(F)(F)F.O=C1CC2(CCN(CC3CC3)C2)CN1c1ccc2c(c1)OCO2` (stereo unspecified), the “Percent Effect” value (30 µM, 30.03 µM) was determined as 25.29%.
As for `Cc1c(C(C)N)cnn1-c1cccc2ccccc12` (stereo unspecified), for the setting “30.3 µM, […]”, the “Percent Effect” value is listed as 22.69%.
On to `Cc1ccc(-c2noc(CCC(=O)NC(C)Cn3cccn3)n2)cc1` (stereo unspecified), for which the “Percent Effect” value (30.3 µM, […]) came out at 22.16%.
As for `CCCc1ccc(S(=O)(=O)Nc2ccc(=O)n(C)c2)cc1`, for the setting “30 µM”, the “Percent Effect” value is given as 20.55%.
For `Cc1ccc(S(=O)(=O)Nc2ccc(=O)n(C)c2)cc1`, where the note is “30 µM, 30.03 µM”, the “Percent Effect” value is on record as 54.33%.
Consider `Cn1cc(NS(=O)(=O)c2ccc(C(F)(F)F)cc2)ccc1=O`, for which, under “30 µM”, the “Percent Effect” value is recorded as -2.5%.
In the case of `CCN1CC2(CC1=O)CN(Cc1ccoc1)CCN(C(=O)C(C)C)C2` (stereo unspecified), the “Percent Effect” value (30.3 µM, […]) is 8.034%.
In the case of `O=C(c1ccc(Br)o1)N1CCN(Cc2ccc(OC(F)(F)F)cc2)CC1`, the “Percent Effect” value (30 µM, 30.03 µM) amounted to 31.07%.
Consider `CN(Cc1nc(N)nc(N(C)C)n1)Cc1cccc2ccccc12`, for which the “Percent Effect” value (30.3 µM, […]) is on record as 1.643%.
Consider `CN(CCc1cccc2ccccc12)Cc1nc(N)nc(N(C)C)n1`, for which, under “30.3 µM, […]”, the “Percent Effect” value is listed as 94.18%.
For `CN(CC(=O)Nc1cccc(F)c1)Cc1nc(N)nc(N(C)C)n1`, where the note is “30.3 µM, […]”, the “Percent Effect” value was 21.77%.
With `Cc1ccc(CN2CCCC3(CCN(S(C)(=O)=O)C3)C2)o1.O=C(O)C(F)(F)F` (stereo unspecified), the “Percent Effect” value (30 µM, 30.03 µM) stood at 4.141%.
With `COCc1cc(NCCCSc2nnc(C)s2)ncn1`, under “30.3 µM, […]”, the “Percent Effect” value is reported as 26.84%.
`COc1cc(NCCCSc2nnc(C)s2)ncn1`: the “Percent Effect” value (30.3 µM, […]) worked out at 57.45%.
As for `Cc1nnc(SCCCNc2cc(C3CC3)ncn2)s1`, the “Percent Effect” value (30.3 µM, […]) amounted to 31.22%.
As for `Cc1nnc2n1CCN(C(=O)COCCOc1ccccc1)C2`, the “Percent Effect” value (30 µM, 30.03 µM) is reported as 16.55%.
Still for that read-out and setting: to `Cc1cc(CN2CCCC(C)(CO)C2)ccc1F` (stereo unspecified) belongs 31.69%.
`Cc1nc(C)n(CC2CN(Cc3noc(C4CC4)n3)CCO2)n1` (stereo unspecified): the “Percent Effect” value (30.3 µM, […]) is -6.202%.
As to `Cc1cnc(CCNC(=O)C2CCN(S(=O)(=O)c3ccc(F)cc3)C2)s1` (stereo unspecified), the “Percent Effect” value (30.3 µM, […]) is reported as 33.75%.
Take `COCCN1CCC(CN(CC2CCCO2)C(=O)Cc2cccs2)CC1` (stereo unspecified): the “Percent Effect” value (30.3 µM, […]) is 8.21%.
`COCCN1CCC(CN(CC2CCCO2)C(=O)Cn2cccn2)CC1` (stereo unspecified): the “Percent Effect” value (30.3 µM, […]) came out at 58.18%.
Consider `COCCN1CCC(CN(CC2CCCO2)C(=O)COC)CC1` (stereo unspecified), for which the “Percent Effect” value (30 µM, 30.03 µM) was -10.91%.
For `Cc1nc(NC(=O)N2CCCC(C(C)(C)O)C2)nn1C` (stereo unspecified), the “Percent Effect” value (30.3 µM, […]) is -6.912%.
With `Cc1cnccc1N1CCN(C(=O)C2CC3(CCNCC3)CN2)CC1` (stereo unspecified), the “Percent Effect” value (30.3 µM, […]) is given as -56.52%.
For `Cc1cccc(N2CCN(C(=O)C3CC4(CCNCC4)CN3)CC2)n1` (stereo unspecified), the “Percent Effect” value (30.3 µM, […]) was 82.82%.
`O=C(C1CC2(CCNCC2)CN1)N1CCN(c2ccccc2)CC1` (stereo unspecified): the “Percent Effect” value (30.3 µM, […]) is listed as -6.874%.
Take `Cc1cccc(-c2nc(C)nn2CN2CCC3(CC2)OCCO3)c1`: under “30.3 µM, […]”, the “Percent Effect” value is -6.145%.
Take `CCCc1nnc(SCc2cc(=O)n3c4c(sc3n2)CCCC4)[nH]1`: for the setting “30.3 µM, […]”, the “Percent Effect” value was 1.73%.
Still for that read-out and setting: to `Cc1nnc(SCc2cc(=O)n3c4c(sc3n2)CCCC4)[nH]1` belongs 36.41%; to `CCc1nnc(SCc2cc(=O)n3c4c(sc3n2)CCCC4)[nH]1`, 54.93%.
On to `CN[C@@H]1CCC[C@@H](Oc2ccccc2Oc2ccc(C)cc2)[C@@H]1O`, for which, for the setting “30.3 µM, […]”, the “Percent Effect” value came to 98.74%.
